Growth data for 14 compounds are collected here from PubChem BioAssay (NCI).

What all share (test): NCI-60 one-dose screen, 48 h (100 = growth as untreated, 0 = no growth, -100 = all killed)
Settings in all cases: 10 µM unless noted

Assay [1] deals with DU-145 prostate.
Assay [2] deals with K-562 leukemia.
For assay [3], the system named is MALME-3M melanoma.
Assay [4] deals with MDA-MB-231 breast.
Assay [5] relates to RXF 393 renal.
The subject of assay [6] is SF-268 CNS.
Assay [7] concerns SF-295 CNS.
The subject of assay [8] is SF-539 CNS.
Assay [9] concerns UACC-257 melanoma.
For assay [10], the system named is M14 melanoma.

This is part of a sample that, as a whole, favours compounds with a hit. Of some 83,000 tested, about 20% had one in any assay.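 The endpoint reported here, percent growth, reads 100 for growth as untreated, 0 for no net growth and -100 for all cells dead.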 A number with no mark means an inactive call. Calls of active or inactive are those of the source. How the source made its calls: active means growth percent below 10; inactive means the rest.

In the case of `CCCCN(CCCC)CCCNc1c2c(nc3ccc(Cl)cc13)CCCC2`, the growth in assay [1] is 107%; in assay [2], 72.8%; in assay [3], 126%; in assay [4], 70.5%; in assay [5], 109%; in assay [6], 92.3%. In addition, the growth in assay [7] was 90.1%; in assay [8], 100%; in [9] it was 105%.
As for `CCOC(=O)C1=C(c2ccccc2)NC(=O)NC1CN1C(=O)c2ccccc2C1=O` (configuration not stated), the growth in assay [1] was 105%; in assay [2] it was 50.6%; in assay [3], 71.2%; in assay [4] it was 108%; in [5], 116%; in assay [6], 93.7%. Moreover, the results for the growth in assay [7], in [8] and in assay [9] were 115%, 106% and 112%, respectively.
For the compound `COc1cccc2c1n([O-])c1cccc(OC)c1[n+]2=O`, the growth in assay [1] was 60.9%; in [2], 37.6%; in assay [3], 89.2%; in [4] it was 95.7%; in assay [5], -35.3% (active); in assay [6] it was 62%. The figures for the growth in [7], in assay [8] and in assay [9] were 120%, 68.4% and 71%, respectively.
On to `CCOC(=O)c1cc(C(=O)c2ccc(Br)cc2)n2cc(C)cc(C)c12`, for which the growth in assay [1] was 100%; in assay [2], 99%; in assay [3], 96.1%; in [4], 79.8%; in [5] it was 64.2%; in [6] it was 97.2%. The growth was 100% in assay [7], 87.3% in assay [8], 87.2% in [9] and 94.2% in [10].
Take `COc1cc(-c2nn(-c3ccc(NC(=O)Nc4ccc(Cl)c(Cl)c4)cc3)cc2-c2ccncc2)ccc1Cl`: the growth is 40.8% in assay [1]; 17.2% in [2]; 57.2% in [3]; 43.3% in assay [4]; 22.6% in assay [5]; 44.3% in [6]. In addition, the growth is 3.1% (active) in assay [7], 54% in assay [8], 56.5% in assay [9] and 24.5% in [10].
Take `NC(=O)c1c(Nc2ccccc2)nn2cc(-c3nc4ccccc4s3)c(N)nc12`: the growth is 107% in [1]; 93.1% in assay [2]; 96% in [3]; 84.7% in assay [4]; 102% in assay [5]; 95.6% in [6]. For the same compound, the growth was 98.7% in assay [7], 95.3% in assay [8], 118% in assay [9] and 93.5% in [10].
For `COc1cc(/C=C/C(=O)/C=C(/C=C/c2ccc(OC(C)=O)c(OC)c2)OB(F)F)ccc1OC(C)=O`, the growth in [1] is 64.5%; in [2], 15.2%; in [3] it was 51.7%; in [4], 80.8%; in assay [5], 14.7%; in [6], 81.2%. Further, the growth was 86.7% in assay [7], 56.8% in [8], 63% in [9] and 34.1% in assay [10].
As to `O=C(CCl)c1ccc2c(c1)CCCC2`, the growth was 110% in assay [1]; 72.1% in assay [2]; 80.8% in [3]; 103% in assay [4]; 99% in assay [5]; 104% in assay [6]. In addition, the growth was 70.2% in assay [7], 90.8% in [8], 98.1% in [9] and 95.5% in assay [10].
For the compound `CCN(CCO)CCNc1ccc(C)c2sc3cc(OC)ccc3c(=O)c12`, the growth is 72.2% in [1]; 20.1% in assay [2]; 103% in [3]; 64.2% in assay [4]; 71.4% in [5]; 70.1% in [6]. Besides, the growth in [7] is 73.7%; in assay [8] it was 77.2%; in [9] it was 103%; in assay [10], 79.3%.
`Nc1nc2c(c3cnccc13)C(c1ccc(Cl)c(Cl)c1)Cc1cnccc1-2` (configuration not stated): the growth is -5.69% (active) in assay [1]; 4.04% (active) in [2]; -67% (active) in assay [3]; -35% (active) in [4]; -74.2% (active) in assay [5]; -10.9% (active) in [6]. In addition, the growth in assay [7] is -29.9% (active); in [8] it was -45.1% (active); in assay [9], -12.8% (active); in [10], -44.2% (active).
On to `Clc1ccc(N/N=C(/c2ccccc2)c2ccccn2)nc1`, for which the growth is 42% in assay [1]; 15.5% in [2]; 50.5% in assay [3]; 30.7% in assay [4]; 74.6% in assay [5]; 37.8% in assay [6]. Further, the growth is 41.2% in [7], 41.3% in assay [8], 13.4% in assay [9] and 28.9% in assay [10].
Take `Cc1ncc(C(=O)Nc2ccc(CN3CCN(C)CC3)c(C(F)(F)F)c2)cc1C#Cc1cnc(NC2CC2)c2ncccc12`: the growth in [1] is -83.1% (active); in assay [2], -56.8% (active); in assay [3], -88.5% (active); in [4], -97.3% (active); in [5], -90.6% (active); in assay [6], -72.7% (active). The growth was -91.8% (active) in assay [7], -98.3% (active) in assay [8], -65% (active) in assay [9] and -89.8% (active) in assay [10].
On to `Oc1ccc([S+](c2ccc(O)cc2)c2ccc(O)cc2)cc1`, for which the growth in [1] is 120%; in assay [2], 94.7%; in [3] it was 106%; in assay [4], 117%; in assay [5], 94.6%; in assay [6], 114%. Further, the growth is 96% in assay [7], 98.9% in assay [8], 98.4% in [9] and 105% in assay [10].
Turning to `CC(C)OC(=O)c1ccc2n1CCCc1cnc(Nc3ccccc3)nc1-2`, the growth in [1] is 87.2%; in assay [2] it was 43.6%; in assay [3], 55.4%; in assay [4], 78%; in [5], 91.2%; in assay [6], 94.4%. Moreover, the growth is 76.1% in assay [7], 86.1% in [8], 82.8% in [9] and 89.6% in assay [10].
